Screens from PubChem.
p53ts 39C kill: cytotoxicity in p53ts cells at nonpermissive temperature; H1299-p53A138V viability at 39C, ATP luminescence, 24 h; Potency, µM (titrated, usually from 46.1 µM), without a hit: top-dose activity change, negative = cell killing, hits mostly cytotoxic; 130,000 tested, 1.5% active; AID 902; note: nearly all actives have a fitted effect of over 55% in size
Luciferase inh: firefly luciferase inhibition | P08659 | purified firefly luciferase, luminescence, 8 min | Potency, µM (top dose mostly 57.1 µM), for inactives: at the top dose activity change, negative = inhibition, usual class: inhibitors | 72,000 tested, 2.2% active | AID 411; note: nearly all actives have a fitted effect of over 40% in size
Target sequence (P08659 whole entry, looked up): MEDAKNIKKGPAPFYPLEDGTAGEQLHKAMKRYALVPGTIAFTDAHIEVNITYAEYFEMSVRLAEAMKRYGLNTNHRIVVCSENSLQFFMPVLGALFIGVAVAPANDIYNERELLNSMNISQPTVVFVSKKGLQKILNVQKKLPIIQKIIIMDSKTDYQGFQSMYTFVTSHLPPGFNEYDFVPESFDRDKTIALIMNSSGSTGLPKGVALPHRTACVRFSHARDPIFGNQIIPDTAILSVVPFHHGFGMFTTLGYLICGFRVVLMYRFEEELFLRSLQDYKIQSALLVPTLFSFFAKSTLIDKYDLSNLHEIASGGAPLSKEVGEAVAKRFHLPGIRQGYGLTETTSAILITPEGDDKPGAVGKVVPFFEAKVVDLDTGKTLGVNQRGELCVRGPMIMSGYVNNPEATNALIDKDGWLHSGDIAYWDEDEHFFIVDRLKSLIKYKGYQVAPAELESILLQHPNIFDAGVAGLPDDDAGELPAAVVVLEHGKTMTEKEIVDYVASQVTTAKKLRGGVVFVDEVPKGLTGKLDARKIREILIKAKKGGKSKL
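Substrate buffer containing 10 uM ATP (pH 7.2 imidazole, Mg2+, KCl, detergent, BSA) is dispensed, compound pinned in, then luciferase/luciferin detector mix added. After 8 min at ambient temperature, light output is measured.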
p53ts 32C tox: kills p53ts cells at the permissive temperature; H1299-p53A138V at 32C, ATP luminescence viability, 24 h; Potency, µM (titrated, usually from 46.1 µM), without a hit: at the highest dose activity change, negative = cytotoxicity, actives largely listed as cytotoxic; 130,000 tested, 0.93% active;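 note: 0% = DMSO and -100% = full killing by reference compound; nearly all actives have a fitted effect of over 55% in size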
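H1299-p53 A138V cells (temperature-sensitive p53) exposed 24 h to up to 46 uM compound at 32C, where p53 is wild-type in conformation. Viability read as ATP luminescence and normalised to DMSO and 100 uM tamoxifen. AC50 fitted with the Hill equation.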
Numbers without * were called inactive; ? = inconclusive; . = not tested or not shown; [ ] = remark or other dose. Only some compounds are listed: those with a hit (about 2.5% of all), similar ones and a draw of the others. Calls come from the whole dose curve; as a rule, active = well fitted curve in the direction sought with a large enough effect; inconclusive = small, poorly fitted or top-dose-only effect, or another doubt; inactive = no such curve, though single readings can be large; an effect the other way counts as inactive or inconclusive. Unless noted, % is set by controls: 0 for no effect and ±100 for the full control effect; potency is the fitted concentration of half-maximal effect.

SMILES | p53ts 39C kill | Luciferase inh | p53ts 32C tox
CCn1c(C(O)c2ccccc2)nc2ccccc21 (stereo not drawn) | 1% | -2% | 20%
O=C(Cn1c(=O)n(CC2CCCO2)c(=O)c2ccccc21)Nc1ccc(F)cc1F (stereo not drawn) | -8% | . | 0%
Cc1ccc(NC(=O)CSc2c3c(nc4ccccc24)CCCC3)cc1F | 16µM* | . | ?
COc1ccc(Cl)cc1NC(=O)c1nn(-c2ccc(C)cc2)c(=O)n(C)c1=O | -19% | . | -4%
Cc1cccc(N2CCN(C(=O)C3CCN(C(=O)c4cc5sccc5n4C)CC3)CC2C)c1 (stereo not drawn) | 13µM* | . | -11%
O=S(=O)(NCCc1csc(-c2cccc(F)c2)n1)c1cc(F)ccc1F | -27% | . | 5%
Cc1ccc(-c2cc(C(=O)N3CCCC3)no2)cc1 | 7.9µM* | 4µM* | 7.9µM*
Cc1ccc(OCC(O)Cn2c(=N)n(CCN3CCCCC3)c3ccccc32)cc1 (stereo not drawn) | 13µM* | 3% | -12%
CCOC(=O)c1c(N)sc(C(=O)Nc2ccc3c(c2)OCO3)c1C | 2.5µM* | 0.79µM* | 4µM*
C#C[C@H](N)CCC(=O)O | 11% | 0% | -10%
COc1ccc(NC(=O)c2cc(-c3ccccc3OC)on2)cc1 | -18% | ? | 9%
CCOc1ccc2nc(N3CCCC(C(=O)N4CCN(CC)CC4)C3)sc2c1 (stereo not drawn) | -19% | ? | -28%
O=C(O)c1ccc2nc(-c3cc4cc(F)ccc4oc3=O)[nH]c2c1 | ? | . | -9%
COCCNC(=O)CSc1nnc(NC(=O)Nc2ccc(C)cc2)s1 | ? | . | 11µM*
O=C1C(=O)N(Cc2ccc(Cl)c(Cl)c2)c2ccccc21 | 6.3µM* | 1% | ?
O=C1C[C@@H](O)[C@@H](O)[C@@H]2[C@H]3C(=O)N(c4ccc(F)cc4F)C(=O)[C@@H]3CC[C@@H]12 | 20%[9.22 µM] | 0%[11.4 µM] | 1%[9.22 µM]
CCc1ccc(OCC(=O)Nc2ccc(Cl)c(-c3nc4cc(C)cc(C)c4o3)c2)cc1 | -16% | . | 3%
C=C1C(=O)O[C@H]2C[C@@]3(C)CCCC(=C)[C@@H]3C[C@H]12 | . | -7%[11.4 µM] | .
COc1ccc(-c2c(C)nn(-c3ccccc3)c2N)cc1OC | 16% | . | 13%
CC(=O)/C=C(\C)Nc1ccc(-c2cnc(-c3ccccc3)o2)cc1 | ? | 10µM* | -30%
COc1ccc(-c2noc(-c3ccco3)n2)cc1OC | -9% | 13µM* | ?
Cc1ccc2nc(-c3cccc(S(=O)(=O)N(C)C)c3)cn2c1 | ? | 13µM* | ?
O=C1C(=O)N(C2CCNCC2)CCN1Cc1ccccc1 | 3% | . | 0%
COc1ccc(-c2nc3cc(C(C)C)ccc3o2)cc1NC(=O)c1ccc(C)c(Cl)c1 | -4% | . | 2%
Cc1ccc(C)c([C@@H]2NC(=O)c3ccccc3N2)c1 | -3%[9.22 µM] | 0%[11.4 µM] | -8%[9.22 µM]
SMILES | p53ts 39C kill | Luciferase inh | p53ts 32C tox
COc1ccc(-c2cc(C(=O)N3CCCCC3)no2)cc1OC | -23% | -15% | -20%
COc1cc(-c2noc(CN3CCN(c4ccccc4)CC3)n2)cc(OC)c1OC | 25µM* | . | -4%
CC(=O)/C=C\C1[C@]2(C)CCCC(C)(C)C2CC[C@@]1(C)O (stereo partly drawn) | 15% | . | 5%
CCOC(=O)CSc1nc2ccc(NC(=O)c3ccc(C)cc3)cc2s1 | 10µM* | . | 13µM*
c1ccc(C2Nc3ccccc3-c3nc4ccccc4n32)nc1 (stereo not drawn) | . | 4µM* | .
CC(C)(CN)CN | -5%[9.22 µM] | 3%[11.4 µM] | -2%[9.22 µM]
COc1ccc(-c2nc3cc(NC(=O)Cc4ccc(Cl)cc4)ccc3o2)cc1OC | 7.9µM* | . | 10µM*
Cc1cc(Br)cc(C)c1OCC(=O)Nc1ccc(S(=O)(=O)Nc2ncccn2)cc1 | -11% | . | -9%
CN=c1scc(C)n1/N=C/c1ccc(O)cc1O | 5µM* | 4µM* | 5µM*
Cc1cc(=O)oc2cc(OCC(=O)NCc3ccco3)ccc12 | 12% | . | 4%
Cc1cc(C(F)(F)F)n2nc(-c3ccc(Br)cc3)cc2n1 | -6% | . | 3%
COc1ccc(-c2nc(-c3ccncc3)no2)cc1OC | -12% | ? | -10%
Cc1nn(-c2ccccc2)c2c1N(CC(=O)N1CCN(c3cccc(Cl)c3)CC1)C(=O)CS2 | -17% | . | -5%
CCOc1cc(C(=O)Nc2ccc(-c3nnc4n3CCCCC4)cc2)cc(OCC)c1OCC | . | . | -1%
N#Cc1cc2c(nc1SCC(=O)Nc1nccs1)CCCCC2 | ? | -7% | ?
Cc1nc(NC2CCCCC2)c2nc(-c3ccccc3)n(CCN3CCCC3)c2n1 | -18% | . | -16%
COc1cccc2sc(Nc3nnc(-c4cccs4)o3)nc12 | 13µM* | 16µM* | ?
